Assay [1] is described as follows: HepG2 liver cancer cell viability effects, profiling panel, resazurin fluorescence, 24 h, PK04 Diversity Set (AID 1172). Conditions: higher = more signal. For orientation: The colour change of resazurin is a common sign of viable cells or microbes.
The nature of assay [2]: basal S. cerevisiae growth modulation, no modifier, primary screen, OD600, strain BY4716, 24 h, basal condition (AID 1173). Conditions: OD600, 24 h, higher = more signal, called active from +8 up or from −8 down.
A short description of assay [3]: MM1S myeloma cell viability, profiling panel, resazurin fluorescence, basal, 24 h, PK04 Diversity Set (AID 1174).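 Further: MM1S multiple myeloma cell line.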 Conditions: higher = more signal, called active from +8 up or from −8 down.
The target in assay [4] is Dihydroorotate dehydrogenase (quinone), mitochondrial (Plasmodium falciparum (isolate 3D7)) (UniProt Q08210). The assay is described as follows: PfDHODH enzyme inhibitors, primary screen, biochemical, C-terminal His tag, absorbance 600 nm (AID 1175).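 Further: recombinant parasite enzyme with a five histidine tag at its C terminus.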 Conditions: DCIP absorbance 600 nm, higher = more signal, called active from +8 up or from −8 down.
Assay [5] in a line: P. aeruginosa biofilm formation inhibitors, primary screen, strain PAO1, LB-PBS medium, absorbance 600 nm (AID 1176). Conditions: P. aeruginosa PAO1 growth/biofilm, A600, 12 h; higher = more signal.
Assay [6] in a line: S. cerevisiae RM11-1a growth modifiers, primary screen, strain RM11-1a, OD600, basal, 24 h (AID 1177).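 Further: cultures grown under basal conditions with no added stressor.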 Conditions: OD600, 24 h, higher = more signal, called active from +8 up or from −8 down.
A short description of assay [7]: E. coli acrAB mutant growth effects, primary screen, E. coli filamentation inducers, strain DRC39, OD650, 24 h (AID 1178).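 Further: growth measured as culture turbidity by optical density at 650 nm.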 As to conditions: higher = more signal, called active from +8 up or from −8 down.
Assay [8] in a line: E. coli acrAB mutant growth effects, primary screen, E. coli filamentation inducers, strain DRC39, OD650, 48 h (AID 1179).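 Further: screen aims at cell division blockers that make cells filament.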 As to conditions: E. coli DRC39 delta-acrAB growth, higher = more signal, called active from +8 up or from −8 down.
The nature of assay [9]: RPMI8226 myeloma cell viability, profiling panel, resazurin fluorescence, basal, 24 h, PK04 Diversity Set (AID 1180).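 Further: RPMI8826 multiple myeloma cell line at 5000 cells per well.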 Conditions: higher = more signal.
Assay [10] deals with E3 ubiquitin-protein ligase XIAP (Homo sapiens) (UniProt P98170). Nature of the assay: XIAP binders, primary screen, biophysical, small-molecule microarray, fluorescence 635 nm (AID 1181).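 Further: score merges 667 nm emission and signal to noise over triplicate slides.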 As to conditions: small-molecule microarray binding, higher = more signal.
The subject of assay [11] is XIP peptide (Xip251-270) binding. The assay is described as follows: small-molecule binders of XIP peptide, primary screen, biochemical, small-molecule microarray, fluorescence 635/667 nm, 0.1 µg/mL protein (AID 1182). As to conditions: fluorescent protein binding, 635 nm, higher = more signal, called active from +8 up or from −8 down.
The subject of another assay is XIP peptide (Xip251-270). The assay is described as follows: small-molecule binders of XIP peptide, primary screen, biochemical, small-molecule microarray, fluorescence 635/667 nm, 0.5 µg/mL protein (AID 1183). As to conditions: small-molecule microarray binding, fluorescence 635 nm; higher = more signal.
Assay [12] is described as follows: Plasmodium falciparum growth inhibition, primary screen, strain 3D7, DAPI fluorescence, 100 nL (AID 1184).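 Further: parasites grown inside human red blood cells in medium with human serum.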 Conditions: P. falciparum 3D7 growth, 3 d, higher = more signal.
The target in assay [13] is Homeobox protein Hox-A13 (Mus musculus) (UniProt Q62424). Nature of the assay: inhibitors of HoxA13-DNA binding, primary screen, biochemical, fluorescence polarization, labeled oligonucleotide (AID 1185). Conditions: 15 min, higher = more signal, called active from +8 up or from −8 down. In general terms: Polarisation of emitted light reports the rotation of a fluorescent probe.

Assay [14] can be described thus: inhibitors of hydroxyurea-induced Chk1 phosphorylation, primary screen, imaging, HeLa, phospho-Chk1 antibody, percent positive cells (AID 1186). Conditions: hydroxyurea-induced phospho-Chk1 immunofluorescence imaging, higher = more signal.
Assay [15] is described as follows: inhibitors of hydroxyurea-induced Chk1 phosphorylation, primary screen, imaging, HeLa, phospho-Chk1 nuclear intensity (AID 1187). Conditions: hydroxyurea-induced phospho-Chk1 immunofluorescence imaging, higher = more signal.

The source made the active and inactive calls. Unless noted, how the calls were made is not given here.

Sequence of Homeobox protein Hox-A13 (Mus musculus) (Q62424 whole entry, looked up): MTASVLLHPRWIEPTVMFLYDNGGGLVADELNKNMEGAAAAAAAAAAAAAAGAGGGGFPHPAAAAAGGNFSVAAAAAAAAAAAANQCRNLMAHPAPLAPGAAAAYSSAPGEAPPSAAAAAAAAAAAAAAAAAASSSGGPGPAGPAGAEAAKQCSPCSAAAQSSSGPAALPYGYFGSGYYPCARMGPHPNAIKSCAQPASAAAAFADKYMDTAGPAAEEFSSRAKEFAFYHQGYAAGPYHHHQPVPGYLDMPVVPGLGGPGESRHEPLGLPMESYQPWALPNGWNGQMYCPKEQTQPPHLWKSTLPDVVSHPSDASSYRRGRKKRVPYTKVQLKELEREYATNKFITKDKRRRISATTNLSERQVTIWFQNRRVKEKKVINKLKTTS
Sequence of Dihydroorotate dehydrogenase (quinone), mitochondrial (Plasmodium falciparum (isolate 3D7)) (Q08210 whole entry, looked up): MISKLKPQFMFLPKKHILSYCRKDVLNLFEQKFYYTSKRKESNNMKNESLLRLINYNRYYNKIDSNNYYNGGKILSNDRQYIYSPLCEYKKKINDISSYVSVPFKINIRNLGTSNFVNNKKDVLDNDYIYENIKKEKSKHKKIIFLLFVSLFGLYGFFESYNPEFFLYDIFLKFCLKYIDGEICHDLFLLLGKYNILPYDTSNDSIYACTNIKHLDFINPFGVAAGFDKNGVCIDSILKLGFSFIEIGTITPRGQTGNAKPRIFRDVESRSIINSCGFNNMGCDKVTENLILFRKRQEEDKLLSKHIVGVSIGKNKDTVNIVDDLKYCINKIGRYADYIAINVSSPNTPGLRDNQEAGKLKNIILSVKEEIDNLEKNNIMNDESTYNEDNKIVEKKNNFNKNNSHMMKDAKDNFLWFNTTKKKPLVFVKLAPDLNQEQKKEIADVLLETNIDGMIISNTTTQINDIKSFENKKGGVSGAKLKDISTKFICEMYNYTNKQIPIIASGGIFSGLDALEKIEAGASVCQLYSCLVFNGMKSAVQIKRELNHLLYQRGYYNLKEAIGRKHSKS
Sequence of E3 ubiquitin-protein ligase XIAP (Homo sapiens) (P98170 whole entry, looked up): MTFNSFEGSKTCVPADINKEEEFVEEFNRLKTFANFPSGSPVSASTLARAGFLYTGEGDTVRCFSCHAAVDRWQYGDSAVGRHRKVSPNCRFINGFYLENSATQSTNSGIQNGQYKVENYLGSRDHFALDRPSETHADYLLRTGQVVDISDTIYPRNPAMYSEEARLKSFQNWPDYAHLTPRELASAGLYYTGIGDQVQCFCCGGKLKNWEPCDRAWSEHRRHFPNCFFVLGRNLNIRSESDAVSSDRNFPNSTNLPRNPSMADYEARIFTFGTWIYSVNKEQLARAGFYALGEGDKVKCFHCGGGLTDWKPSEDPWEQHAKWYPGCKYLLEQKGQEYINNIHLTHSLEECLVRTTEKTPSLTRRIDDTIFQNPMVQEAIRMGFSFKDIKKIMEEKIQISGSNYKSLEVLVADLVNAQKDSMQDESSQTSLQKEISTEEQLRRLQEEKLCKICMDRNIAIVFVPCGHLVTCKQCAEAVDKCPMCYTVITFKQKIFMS

On to `C=CC[C@@]1(C(=O)OC)N=C(c2ccc(OCCCO)cc2)O[C@@H]1c1ccccc1N=[N+]=[N-]`, for which the z-score in [1] is -0.0361; in assay [2] it was -1.28 (inactive); in assay [3] it was -0.768 (inactive); in [5], -0.043 (inactive); in assay [6] it was 1.72 (inactive); in assay [7], 0.906 (inactive). Also, the z-score in assay [8] is -1.05 (inactive); in [9] it was -0.937; in assay [12], -2.27; in assay [13], -3.81 (inactive); in [14] it was -0.312 (inactive); in assay [15], 0.0948 (inactive). Further, the composite z-score in [4] is 1.09 (inactive); in [10] it was 0.0142; in assay [11], 0.741 (inactive); in the assay with XIP peptide (Xip251-270), 0.852.

As to `O=C(N1CCOCC1)[C@@]1(Cc2ccccc2)COC(c2ccc(OCCCO)cc2)=N1`, the z-score in assay [1] was -0.395; in [2], -3.37 (inactive); in assay [3], 0.13 (inactive); in assay [5], 0.565 (inactive); in assay [6], -0.428 (inactive); in [7], 1.26 (inactive). In addition, the z-score in [8] is 0.284 (inactive); in [9] it was 1.15; in assay [12], -1.99; in [13], -5.19 (inactive); in assay [14], -0.42 (inactive); in assay [15], -0.504 (inactive). The composite z-score in assay [4] is -0.641 (inactive); in assay [10], 0.081; in [11] it was 0.509 (inactive); with XIP peptide (Xip251-270), 0.52.

With `N#Cc1ccc(NN2C(C(O)C3CC=CCC3)C=CC3C(=O)N(c4ccccc4)C(=O)C32)cc1` (centres undefined), the z-score was -1.3 in assay [1]; 0.0837 (inactive) in [2]; -0.609 (inactive) in [3]; 1.36 (inactive) in [5]; 0.601 (inactive) in [6]; 0.0108 (inactive) in [7]. In addition, the z-score in [8] is 0.123 (inactive); in [9], -0.382; in assay [12], 0.134; in assay [13], -2.69 (inactive); in assay [14], 0.123 (inactive); in assay [15] it was 0.22 (inactive). Also, the composite z-score in [4] was 0.0758 (inactive); in assay [10], -0.0848; in assay [11] it was 0.0603 (inactive); in the assay with XIP peptide (Xip251-270), 0.678.

`C=C(COC)/C(=C/C[C@@H](OC(C)=O)c1ccccc1OCCO)c1cnc2ccccc2c1`: the z-score in assay [1] was -1.15; in assay [2] it was -2.19 (inactive); in [3], -0.975 (inactive); in assay [5], -0.104 (inactive); in assay [6] it was 0.315 (inactive); in assay [7], -1.17 (inactive). Moreover, the z-score in assay [8] was -0.828 (inactive); in [9] it was -0.3; in assay [12] it was -2.92; in assay [13], -5.76 (inactive); in assay [14], -0.5 (inactive); in assay [15], -0.376 (inactive). Further, the composite z-score in [4] is -7.89 (inactive); in [10] it was 0.0739; in assay [11], 0.534 (inactive); with XIP peptide (Xip251-270), 0.69.

As to `COCCOC(=O)N1C(=O)[C@@]2(c3cc(C#CCCO)ccc31)[C@H](C(N)=O)[C@H]1C(=O)O[C@H](c3ccccc3)[C@H](c3ccccc3)N1[C@@H]2c1ccccc1OCCO`, the z-score in assay [1] was -0.231; in [2], 1.11 (inactive); in assay [3] it was -2.76 (inactive); in assay [5], 0.594 (inactive); in [6], 2.34 (inactive); in [7] it was 0.354 (inactive). Further, the z-score is 0.449 (inactive) in assay [8]; -1.95 in [9]; -1.31 in [12]; -3.88 (inactive) in [13]; 0.0461 (inactive) in [14]; -0.303 (inactive) in [15]. The composite z-score in assay [4] was 0.754 (inactive); in [10] it was -0.124; in [11], 1.47 (inactive); in the assay with XIP peptide (Xip251-270) it was 0.832.

With `CCOC(=O)C1=CC[C@@H](c2ccc(OC)cc2)N(S(=O)(=O)c2ccc(C)cc2)[C@H]1c1ccc(C)cc1`, the z-score was 0.164 in [1]; 1.31 (inactive) in assay [2]; -0.616 (inactive) in assay [3]; -0.0601 (inactive) in assay [5]; -0.187 (inactive) in assay [6]; -0.346 (inactive) in assay [7]. Besides, the z-score was -0.148 (inactive) in [8]; -0.652 in [9]; 0.869 in assay [12]; -0.57 (inactive) in assay [13]; -0.0113 (inactive) in [14]; -0.5 (inactive) in assay [15]. Moreover, the composite z-score in [4] was -0.329 (inactive); in assay [10], 0.126; in assay [11], 0.3 (inactive); in the assay on XIP peptide (Xip251-270), 0.44.

In the case of `Cc1ccc(F)cc1S(=O)(=O)N[C@H]1CCN(Cc2ccc(OC(C)C)cc2)C1`, the z-score in assay [1] is -0.757; in assay [2] it was -9.28 (active); in assay [3] it was -1.1 (inactive); in assay [5], -0.107 (inactive); in assay [6], 0.297 (inactive); in [7] it was -1.42 (inactive). For the same molecule, the z-score is -2.48 (inactive) in assay [8]; -1.19 in assay [9]; 0.646 in [12]; -5.72 (inactive) in assay [13]; -0.0604 (inactive) in assay [14]; 0.581 (inactive) in [15]. In addition, the composite z-score was -0.0588 (inactive) in assay [4], -0.0773 in assay [10], 0.479 (inactive) in assay [11] and 0.338 in the assay with XIP peptide (Xip251-270).

As to `[N-]=[N+]=NCc1ccccc1[C@@H]1OC(c2ccc(OCCCO)cc2)=N[C@]1(Cc1ccccc1N=[N+]=[N-])C(=O)O`, the z-score in assay [1] is 0.495; in assay [2], -3.6 (inactive); in assay [3], 0.589 (inactive); in [5], 1.42 (inactive); in assay [6], 0.783 (inactive); in assay [7] it was 2.32 (inactive). The z-score in assay [8] was 0.499 (inactive); in assay [9], -0.0845; in assay [12], -1.9; in [13], -3.59 (inactive); in assay [14], 0.277 (inactive); in assay [15] it was 0.585 (inactive). Besides, the composite z-score was 0.454 (inactive) in assay [4], 0.104 in assay [10], 1.21 (inactive) in [11] and 0.722 in the assay on XIP peptide (Xip251-270).

As to `COCCCNC(=O)[C@@]1(CCC(=O)OC(C)(C)C)COC(c2ccc(OCCCO)cc2)=N1`, the z-score is 1.18 in [1]; -0.579 (inactive) in [2]; 1.27 (inactive) in assay [3]; -0.978 (inactive) in assay [5]; -0.561 (inactive) in assay [6]; 0.391 (inactive) in assay [7]. Also, the z-score is 0.624 (inactive) in assay [8]; 0.928 in assay [9]; -0.547 in assay [12]; -5.74 (inactive) in assay [13]; -0.0385 (inactive) in [14]; 0.304 (inactive) in assay [15]. In addition, the composite z-score in [4] is -0.176 (inactive); in assay [10] it was -0.0272; in [11], 0.192 (inactive); with XIP peptide (Xip251-270), 0.732.

For the origin of these results see PubChem BioAssay.
